# Assay outcomes: PubChem, The Scripps Research Institute Molecular Screening Center
# HTR5A ag: HTR5A agonists in luminescence cell assay, primary screen, counter-screen for OPRM1-OPRD1 heterodimer agonist project, full-deck HTS. 5-hydroxytryptamine receptor 5A (Homo sapiens), P47898. cell-based. 340,000 tested, 0.61% active. activation, % at 9.3 µM. AID 504692, 2011; in the data active = activation mostly above about 9.5%, no sharp cut-off; inactive = mostly below about 7.6%;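 also: 0% = cells with vehicle only and 100% = reference agonist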
# Target sequence (P47898 whole entry, looked up): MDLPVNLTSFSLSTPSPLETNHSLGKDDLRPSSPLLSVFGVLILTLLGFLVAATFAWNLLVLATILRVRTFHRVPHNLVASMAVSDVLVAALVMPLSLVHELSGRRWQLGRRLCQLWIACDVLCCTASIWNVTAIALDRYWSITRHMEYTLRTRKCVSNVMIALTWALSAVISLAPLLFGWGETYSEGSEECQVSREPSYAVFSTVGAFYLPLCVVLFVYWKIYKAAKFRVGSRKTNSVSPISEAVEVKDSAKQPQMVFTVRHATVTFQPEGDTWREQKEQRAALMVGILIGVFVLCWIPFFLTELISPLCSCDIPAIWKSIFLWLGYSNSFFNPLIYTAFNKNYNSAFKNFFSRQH
# MOR-DOR ag: agonists of OPRM1-OPRD1 heterodimerization, primary screen, cell-based, luminescence; Mu-type opioid receptor (Homo sapiens) + Delta-type opioid receptor (Homo sapiens), …; AID 504326, 2011; 340,000 tested, 0.3% active; cells; activation, % at 9.3 µM; in the data active = activation above about 18%;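 also: 0% = vehicle-treated cells and 100% = reference agonist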
# OPRM1-OPRD1 inv: inverse agonists of MOR-DOR heterodimerization, primary screen, cell-based, luminescence; Mu-type opioid receptor (Homo sapiens) + Delta-type opioid receptor (Homo sapiens), …; 340,000 tested, 0.21% active; AID 504357, 2011; cell-based MOR-DOR heterodimer luminescence, inverse agonism; inhibition, % at 9.3 µM; in the data active = inhibition above about 22%, passing the limit was not always enough;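 also: 0% = cells with DMSO and 100% = wells without cells with DMSO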
# HTR5A inv ag: HTR5A inverse agonists in luminescence cell assay, primary screen, counter-screen for OPRM1-OPRD1 heterodimer inverse agonist project, full-deck HTS; 5-hydroxytryptamine receptor 5A (Homo sapiens), P47898; HTR5A cell line, inverse agonism; inhibition, % at 9.3 µM; 340,000 tested, 0.083% active; AID 504634, 2011; in the data active = inhibition mostly above about 23%, no sharp cut-off; inactive = mostly below about 18%;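 also: 0% = cells with DMSO and 100% = no-cell wells with DMSO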
# * = called active by the depositor. The list is not random: actives were taken first. Their share in the collection is about 1.1%.
SMILES,HTR5A ag,MOR-DOR ag,OPRM1-OPRD1 inv,HTR5A inv ag
COc1ccc(S(=O)(=O)O/N=C2\CCSc3ccc(C)cc32)cc1,-1.8,4.7,-21.4,-6.6
Cc1ccc(NC(=O)CN2CCN(c3ccccn3)CC2)cc1S(=O)(=O)N(C)C,9.4*,3.4,-16.8,-26.0
Cn1c(=O)[nH]c(=O)c2[nH]c(CO)nc21,0.1,-0.6,2.9,-0.2
C=CCNC(=O)c1onc(CSc2ccc(F)c(F)c2)c1C(=O)NCC=C,13.2*,3.1,-17.9,-5.8
CCC(C)NCCOCCOc1cc(C)c(Cl)c(C)c1 (stereo not given),11.5*,0.8,-3.8,4.0
O=C(CCN1C(=O)/C(=C/c2ccccc2F)SC1=S)NCCCN1CCOCC1,12.8*,-0.1,0.9,-5.3
Cc1cccc(-n2ncc3c(NCc4ccc5c(c4)OCO5)ncnc32)c1,7.1,5.0,-24.8,-36.5
CCCCn1cnc2c(SCc3ccccc3Cl)nc(N)nc21,3.5,-0.4,1.9,-13.9
OC(COCc1ccccc1)CN1CCCCC1 (stereo not given),4.9,-2.4,12.6,-18.6
CC(C)NC(=O)c1ccc(-n2nc(C(F)(F)F)c3c2CCCC3)cc1,12.5*,-1.5,7.8,-49.0
Cc1ccc(NC2=C/C(=N\S(=O)(=O)c3cccs3)c3ccccc3C2=O)c(C)c1,-3.1,22.4*,-112.3,8.3
COc1ccccc1-n1c(SCC(=O)NCC2CCCO2)nc2c([nH]c3ccccc32)c1=O (stereo not given),-11.6,-8.1,44.7*,37.8*
CCOC(=O)c1c(S(=O)(=O)NCC(=O)Nc2ccc(F)cc2F)c(C)n(C)c1C,-1.0,-2.2,11.7,-0.6
CC(C)c1ccc(OCC(O)CNC(C)c2ccccc2)cc1 (stereo not given),11.7*,4.0,-18.0,-41.5
Cc1cccc(CC2S/C(=N/N=C/c3ccco3)N(c3ccccc3)C2=O)c1 (stereo not given),13.8*,5.3,-29.1,6.7
CCCCSc1ccc(NC(=O)c2cccnc2)cc1,11.9*,0.4,-2.3,-11.7
Nc1nc(SCC(=O)Nc2ccc([N+](=O)[O-])cc2)n[nH]1,-2.1,-1.5,6.8,5.5
CCOC(=O)[C@@H]1[C@H]2COc3ccc(Br)cc3[C@H]2N2C(=O)N(c3cccc(F)c3)C(=O)[C@]12C,7.4,-0.6,3.6,-20.0
COc1ccc(C(=O)n2cnc3ccccc32)cc1,-1.8,-1.3,6.4,6.8
COc1ccc(-c2cc(C(=O)NCCc3ccc(S(N)(=O)=O)cc3)c3ccccc3n2)cc1,1.0,-0.7,3.6,-29.4
COc1ccc(NC(=O)c2ccc(Cl)cc2)c[n+]1[O-],-2.1,-1.5,7.2,8.0
O=C(COc1ccc2ccc(=O)oc2c1)OCc1ccccc1,12.4*,0.0,0.1,-21.6
CC(=O)C1=C(O)C(=O)N(Cc2cccnc2)C1c1ccc(Cl)cc1Cl (stereo not given),11.7*,0.1,-0.8,-38.5
CN(Cc1ccccc1)C(=O)COC(=O)c1cc2ccccc2oc1=O,-1.1,-4.6,18.3,2.9
CC(=O)n1cc(/C=N/NC(=O)c2ccccc2O)c2ccccc21,-1.8,-1.6,9.2,7.1
SMILES,HTR5A ag,MOR-DOR ag,OPRM1-OPRD1 inv,HTR5A inv ag
Cc1ccc(C(=O)NNC(=O)c2ccoc2C)s1,-0.8,-0.8,5.5,6.6
COc1cccc2sc(N(CCCN(C)C)C(=O)c3ccc(S(=O)(=O)N4CCc5ccccc5C4)cc3)nc12,13.1,1.6,-6.6,-33.6
N#Cc1ccc(COc2cccc3cccnc23)cc1,13.7*,1.7,-10.9,-10.1
O=C(Nc1ccc2oc(=O)ccc2c1)c1ccc(-c2ccccc2[N+](=O)[O-])o1,13.9*,27.1*,-143.8,5.2
COC(=O)c1ccc(OCC(O)CN2CCOCC2)cc1 (stereo not given),-3.0,1.0,-5.0,11.6
CCC(CN(C)C)Oc1cc(NCc2ccccc2)c2ncn(C(C)C)c2c1 (stereo not given),21.4*,24.3*,-140.4,-62.9
CCOC(=O)c1ccc(N=c2scc(C)n2CC)cc1,12.9*,-0.1,1.0,-35.6
O=C1C(=O)N(CC(=O)N2CCCC2)c2ccccc21,2.2,-5.4,28.2,4.7
CC(=O)Nc1ccc(/C(C)=N/NS(=O)(=O)c2ccc(C)cc2)cc1,1.9,-1.0,5.7,-54.8
NC(=O)CSCc1c(Cl)cccc1Cl,12.5*,-2.0,11.2,-19.5
Oc1ccccc1-c1cc(C(F)(F)C(F)F)[nH]n1,11.4*,2.3,-12.7,-17.5
